DAX1 inh-1 = inhibitors of human orphan nuclear receptor DAX1 (NR0B1); HEK293 Gal4-DAX1 luciferase reporter, luminescence; P51843; AID 504766; inhibition, % at 6.75 µM; 0.99% of 340,000 active;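 active = inhibition above the mean over all tested compounds plus 3 SD, cut at about 4.2% in these data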;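 also: inhibition shows as a rise in luminescence from relieved DAX1 repression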
ssDAF12 agonist = S. stercoralis DAF-12 activation, primary screen; AID 652126; 1% of 370,000 active; activation, % at 6.8 µM; HEK293 ssDAF-12/GRIP1 lit1-tk-luc reporter, luminescence; % of 3 µM dafachronic acid response;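 active = activation above the mean over all tested compounds plus 3 SD, cut at about 0.9% in these data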
hcDAF12 agonist = activators of H. contortus DAF-12 nuclear receptor. HEK293 hcDAF-12 lit1-tk-luc reporter, luminescence; 0% DMSO, 100% Δ7-dafachronic acid. activation, % at 6.8 µM. 1.4% of 370,000 active. AID 652067;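 active = activation above the mean of all tested compounds plus 3 SD, cut at about 5.5% in these data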
SMARCA2 activ = activators of SMARCA2 function | MG213 cells, MMTV-luciferase reporter, dexamethasone, overnight | activation, % at 9.1 µM | 1% of 370,000 active | AID 652017; in the data active = activation above about 7.8%
DAX1 inh-2 = blocks DAX1 repression of SF-1 activated StAR promoter | HEK293T StAR-luciferase reporter, SF-1/DAX-1 repression relief | inhibition, % at 6.8 µM | 1.1% of 370,000 active;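 active = inhibition above the mean over all tested compounds plus 3 SD, cut at about 3.6% in these data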;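 also: higher inhibition means more luminescence from relief of DAX-1 repression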
hgDAF12 agonist = hgDAF-12 agonism, primary luciferase screen. HEK293 GAL4-hgDAF12 UAS-luciferase reporter, agonist luminescence; normalized to butyrate control. activation, % at 6.8 µM. 1.8% of 370,000 active;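 active = activation above a cutoff set at the mean of all screened compounds plus 3 SD, cut at about 10% in these data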
LXR ag = LXR-beta agonism as hcDAF-12 counter-screen; HEK293 Gal4-LXR tk-luc reporter, luminescence, 24 h; normalized: DMSO 0%, positive control 100%; AID 743027; shares compounds with hcDAF12 agonist; activation, % at 6.8 µM; 3,400 tested, under 10 active;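 active = mean percent activation of the reporter above a cutoff set as the average over tested compounds plus their standard deviation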
Target sequence (P55055 whole entry, looked up, the tested form may be a part): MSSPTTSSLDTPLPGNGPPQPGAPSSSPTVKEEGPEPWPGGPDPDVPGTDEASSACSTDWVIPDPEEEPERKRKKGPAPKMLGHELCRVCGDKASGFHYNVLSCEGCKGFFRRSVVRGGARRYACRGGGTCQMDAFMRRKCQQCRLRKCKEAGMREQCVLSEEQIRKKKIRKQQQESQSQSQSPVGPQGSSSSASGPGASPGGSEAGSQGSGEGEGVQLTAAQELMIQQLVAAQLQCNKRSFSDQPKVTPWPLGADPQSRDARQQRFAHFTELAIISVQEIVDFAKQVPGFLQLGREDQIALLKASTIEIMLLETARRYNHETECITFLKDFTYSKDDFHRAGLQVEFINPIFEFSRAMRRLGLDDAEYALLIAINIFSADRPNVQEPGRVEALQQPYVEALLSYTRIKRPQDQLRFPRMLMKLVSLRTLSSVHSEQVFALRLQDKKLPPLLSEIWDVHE
hcDAF12 conf = hcDAF-12 agonism, confirmation assay; activation, % at 6.8 µM; shares compounds with hcDAF12 agonist; AID 743032; 61% of 3,400 active; HEK293 hcDAF-12 lit1-tk-luc reporter, luminescence; % of Δ7-dafachronic acid response;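 active = mean activation across triplicate tests above the threshold derived from the earlier primary screen, cut at about 5.5% in these data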
Hits are given with their value; – = inactive; · = not tested or not shown; ! = not confirmed by another sample. Sampled rows, rich in hits. Any-hit rate of the full collection: about 4.8%.

SMILES	DAX1 inh-1	ssDAF12 agonist	hcDAF12 agonist	SMARCA2 activ	DAX1 inh-2	hgDAF12 agonist	LXR ag	hcDAF12 conf
Oc1cccc(C=NCc2ccccc2)c1O	–	–	–	–	–	–	·	·
COc1ccc(O)c(-c2cc(-c3ccccc3Cl)[nH]n2)c1	–	–	7.5	–	–	–	–	–
Clc1ccccc1-c1nc(-c2ccncc2)no1	–	–	7.2!	–	–	–	–	–
Oc1ccccc1-c1cc(-c2ccccc2)n[nH]1	5.9	4.5	19	–	3.7	19	–	21
NS(=O)(=O)c1ccc(CCNC(=O)c2ccc3ccccc3n2)cc1	–	–	6.8	–	–	–	–	8.5
C=CCNC(=O)Nc1ccc2c(c1)[C@@]1(CC(=O)N(CC(C)C)C1c1ccccc1)C(=O)N2C (stereo partly specified)	·	–	–	–	–	–	·	·
CC(C)NC(=O)N[C@@H]1C[C@@H]2O[C@@H](CO)CC[C@@H]2O[C@@H]1CCc1ccc(-c2ccc(F)cc2)cc1	·	–	–	–	–	–	·	·
COC(=O)C(NC=O)C(O)(Cc1ccccc1)C(F)(F)F (stereo unspecified)	–	–	9.7	–	–	–	–	–
COc1cc2c(cc1OC)-c1cc(Nc3ccccc3)nc(=O)n1CC2	–	–	–	–	–	–	·	·
O=C(NCCc1c[nH]c2ccccc12)OCc1cn(Cc2ccc(F)cc2F)nn1	·	–	–	–	–	–	·	·
C/C(=N/NC(=O)c1ccncc1)c1ccc(NC(=O)c2ccccc2)cc1	–	–	–	–	–	–	·	·
N#Cc1c(F)cccc1N1CCC(C#N)CC1	–	–	–	–	–	–	·	·
c1ccc(-c2cnc(CSc3nnc4ccccn34)o2)cc1	–	–	8.5	–	–	12	–	5.8
O=C(c1ccco1)c1coc2c1cc(O)c1ccccc12	–	1.0	7.9	–	–	–	–	6.1
COC(=O)C12C=C3CC(C)=C3C(=O)N1Cc1[nH]c3ccccc3c1C2 (stereo unspecified)	·	–	8.1	–	–	–	–	5.9
CCOc1[nH]n(-c2ccccc2)c(=O)c1C=Nc1ccc(C(=O)OC)cc1	–	–	7.6	–	–	–	–	–
Oc1ccc(Cl)cc1-c1cc(-c2ccco2)[nH]n1	–	–	7.6	–	–	–	–	–
Cc1ccc(C2c3[nH]c4ccccc4c3C[C@H]3C(=O)N(c4ccccc4C(=O)N4CCC[C@H]4C(=O)O)C(=O)N23)cc1 (stereo partly specified)	–	–	7.6	–	–	–	–	–
COc1ccc(C(=O)/C=C(\C)Nc2ccc3c(c2)OCO3)cc1	–	–	7.2	–	–	–	–	–
N#C/C(=C\c1ccncc1)c1nc2ccccc2o1	·	–	–	–	–	–	·	·
O=C(NCC1CCN(C(=O)C(=O)c2cccs2)CC1)c1cccnc1	·	–	–	–	–	–	·	·
COc1cc2c(c(OC)c1OC)CC(c1ccccc1)=C(c1ccccc1)CC2NC(=O)C(F)(F)F (stereo unspecified)	·	–	–	–	–	–	·	·
O=C(Nc1cc(-c2nc3ccccc3s2)ccc1Cl)c1ccc2c(c1)OCO2	–	1.6	9.9	–	–	11	–	6.3
O=S1(=O)c2c(NCc3ccco3)cccc2Oc2ccccc2CN1Cc1cn(Cc2ccccc2C(F)(F)F)nn1	·	–	–	–	–	–	·	·
NNc1nc2ccc(F)cc2s1	–	–	10.0	–	–	–	–	–
SMILES	DAX1 inh-1	ssDAF12 agonist	hcDAF12 agonist	SMARCA2 activ	DAX1 inh-2	hgDAF12 agonist	LXR ag	hcDAF12 conf
CCn1c2ccccc2c2cc(NC(=O)COC(=O)c3ccc(F)cc3F)ccc21	·	–	–	–	–	–	·	·
O=C(Nc1ncc(Cc2cccc(Cl)c2)s1)c1cccs1	–	–	–	–	–	–	·	·
COc1ccccc1NC(=O)c1csc2c1CCCC2	–	–	–	–	–	–	·	·
Cc1nn(CCC(=O)NNC(=O)Nc2ccccc2F)c(C)c1[N+](=O)[O-]	·	–	–	–	–	–	·	·
COc1ccc(Cc2nc3ccc(C(=O)N4CCCC4)cc3o2)cc1OC	–	–	–	–	–	–	·	·
Cc1ccc2c(C)nc(/N=C(\N)NC(=O)N3c4ccccc4Sc4ccccc43)nc2c1	–	–	10!	–	–	–	–	–
FC(F)(F)c1nc2ccccc2c2nc3ccccc3n12	–	–	8.3	–	–	–	–	–
COc1ccc(-c2cc3nc(C)cc(C)n3n2)cc1	8.0	2.7	9.2	–	–	11.8	–	13.0
CC(=O)N1C(=O)/C(=C2\SC(=S)N(c3c(C)n(C)n(-c4ccccc4)c3=O)C2=O)c2ccccc21	–	1.2	9.3	–	–	–	–	–
CCCCC12CN3CCN(CC(C3)/C1=N\NC(=O)c1ccccc1N)C2	–	–	9.4	–	–	11	–	–
O=C(CN1C(=O)c2cccc3cccc1c23)NCc1ccc2c(c1)OCO2	–	–	–	–	–	–	·	·
O=C(CSc1nnc2ccccn12)N1CCc2ccccc21	–	–	7.3	–	–	13	–	5.7
CCC(C)CNC(=O)CSc1nnc(-c2cccnc2)n1C1CCCCC1 (stereo unspecified)	·	–	–	–	–	–	·	·
O=C(NCCc1c[nH]c2ccccc12)OCc1cn(Cc2ccccc2Cl)nn1	·	–	–	–	–	–	·	·
O=S1(=O)c2c(cccc2N2CC[C@@H](O)C2)O[C@@H]2CCN1C2	·	–	–	–	–	–	·	·
COc1ccc(OC)c(S(=O)(=O)N2CCC(C(=O)NCC3COCCO3)CC2)c1 (stereo unspecified)	·	–	–	–	–	–	·	·
CS(=O)(=O)N[C@@H]1C[C@@H]2O[C@H](CO)CC[C@@H]2O[C@@H]1CCc1ccc(/C=C/c2ccccc2)cc1	·	–	–	–	–	–	·	·
COc1ccc(C(C)(C)C)cc1NC(=O)CNc1cccc2ccccc12	–	–	7.6	–	–	–	–	–
CN(C)c1ccc(C(=O)NC2CCCCN(Cc3cccc(Cl)c3)C2=O)cc1 (stereo unspecified)	·	–	–	–	–	–	·	·
Nc1nc(-c2ccccc2)ns1	–	–	6.9	–	–	–	–	6.1
COc1ccc(Cl)cc1NC(=O)c1[nH]nc(OC)c1[N+](=O)[O-]	–	–	6.7	–	–	–	–	–
Cc1cccc(N2C(=O)C=CC2=O)c1	–	–	–	–	–	–	·	·

Screening results as filed in PubChem.
